# Data published in PubChem BioAssay (NCI).
# Compounds without any hit were thinned out: in the full panel of roughly 83,000, 20% have a hit.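 How to read the values: 0–100, growth inhibition (40 = 60% inhibited); 0, no net growth; -100 to 0, cell death (-40 = 40% of starting cells died; -100 = all dead).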 A number with no mark means an inactive call. Active and inactive are the calls of the source. The calls were made as follows: active = growth percent below 10; inactive = the rest.
# Experiments:
# Test in all cases: NCI-60 one-dose screen, 48 h (100 = growth as untreated, 0 = no growth, -100 = all killed)
# Details in all cases: 10 µM unless noted
# SK-MEL-2 melanoma = system: SK-MEL-2 melanoma
# EKVX NSCLC = system: EKVX NSCLC
# SN12C renal = system: SN12C renal
# UO-31 renal = system: UO-31 renal
# TK-10 renal = system: TK-10 renal
# ACHN renal = system: ACHN renal
# CAKI-1 renal = system: CAKI-1 renal
# A498 renal = system: A498 renal
# CCRF-CEM leukemia = system: CCRF-CEM leukemia
# MOLT-4 leukemia = system: MOLT-4 leukemia
# SR leukemia = system: SR leukemia
# RPMI-8226 leukemia = system: RPMI-8226 leukemia
# OVCAR-8 ovarian = system: OVCAR-8 ovarian
# OVCAR-4 ovarian = system: OVCAR-4 ovarian
# SK-OV-3 ovarian = system: SK-OV-3 ovarian
# IGROV1 ovarian = system: IGROV1 ovarian
# OVCAR-3 ovarian = system: OVCAR-3 ovarian
# HS 578T breast = system: HS 578T breast
# NCI/ADR-RES ovarian = system: NCI/ADR-RES ovarian
# OVCAR-5 ovarian = system: OVCAR-5 ovarian
Structure (SMILES),growth (SK-MEL-2 melanoma),growth (EKVX NSCLC) [%],growth (SN12C renal) [%],growth (UO-31 renal) [%],growth (TK-10 renal) [%],growth (ACHN renal) [%],growth (CAKI-1 renal),growth (A498 renal),growth (CCRF-CEM leukemia),growth (MOLT-4 leukemia),growth (SR leukemia),growth (RPMI-8226 leukemia),growth (OVCAR-8 ovarian),growth (OVCAR-4 ovarian),growth (SK-OV-3 ovarian),growth (IGROV1 ovarian),growth (OVCAR-3 ovarian) [%],growth (HS 578T breast) [%],growth (NCI/ADR-RES ovarian) [%],growth (OVCAR-5 ovarian) [%]
CCN(CC)CCOC(COc1cc(C)cc(C)c1)COc1cc(C)cc(C)c1,86.7%,53,28.8,31.6,48,46.2,40.1%,28.4%,14.5%,13.5%,-20.8% (active),0.427% (active),58.6%,50.9%,67.1%,12.6%,58.4,61.6,41.5,–
CC1=NNC(=O)C1CCC(=O)N/N=C(\C)c1ccc2ccccc2c1 (stereo unspecified),102%,154,102,84.8,130,111,107%,110%,105%,88.9%,–,107%,102%,117%,126%,92.6%,105,114,94.3,77.2
CN1CCN(C(=O)[C@]2(C)CC[C@]3(C)CC[C@]4(C)C(=CC(=O)[C@@H]5[C@@]6(C)CCC(=O)NC(C)(C)[C@@H]6CC[C@]54C)[C@@H]3C2)CC1,100%,93.9,90.4,71.8,105,108,95.8%,102%,93.2%,85.6%,77.6%,99.7%,99.8%,92.1%,91%,99.9%,101,88.1,96.6,–
COc1ccc(-c2cnnc3c(-c4cccc(C(F)(F)F)c4)cnn23)cc1,54.6%,30.6,49.8,57.6,21,14.9,-31.8% (active),78.6%,61.2%,89.2%,–,45.8%,19.6%,35.7%,15.1%,64.1%,26.4,20.1,60.5,81
CC1(c2ccccc2)NC(=O)N(CC(=O)Nc2cccc(I)c2)C1=O (stereo unspecified),77.5%,106,96.9,69.8,96.1,91.4,72.9%,70.5%,88.5%,85.3%,71.1%,74.1%,91.9%,90.3%,87.5%,–,90.2,44.9,92.7,89.7
COc1cc(OC)cc(C2C3=C(COC3=O)Nc3cc(OC)ccc32)c1 (stereo unspecified),1.66% (active),53.7,25.2,46.8,65.7,28.1,36.7%,1.93% (active),19.9%,17.6%,8.35% (active),–,8.63% (active),49.4%,-3.6% (active),42.2%,–,68.1,–,39.5
COc1ccc(Cn2nc3c(c2-c2cc(OC)c(OC)c(OC)c2)-c2oncc2CC3)cc1,103%,85.6,93.5,65.8,96.2,91.9,65.2%,80.3%,103%,77.9%,25.5%,–,107%,86.8%,94.7%,81.8%,98,116,65.9,88
COc1ccc(Cn2nc(-c3cc(OC)c(OC)c(OC)c3)c3c2CCc2cnoc2-3)cc1OC,38%,77.7,60.6,32.7,72.5,74.9,50.3%,42.1%,55.6%,36.2%,1.81% (active),–,79%,70.7%,47%,63.4%,39.7,72.5,26.1,89.9
c1ccc(Cn2nc3c(c2-c2ccccc2)-c2oncc2CC3)cc1,102%,90.1,95.3,82.7,107,97.6,77.9%,89.4%,80.4%,79.8%,72.4%,–,86.8%,87.5%,115%,110%,–,–,84.1,107
CN1C2CCC1CN(c1cnc(C(=O)Nc3cc(F)cc4cccnc34)cn1)C2,109%,45.9,51.4,28.3,77.2,24.4,46.6%,74.9%,28.3%,21.1%,22.4%,44.5%,54.4%,8.7% (active),81.9%,6.34% (active),20.4,54.6,–,–
COc1ccc(C2CC(c3cccc(Nc4ccncc4)c3)=NN2c2ccccc2)cc1 (stereo unspecified),71.7%,87.2,80.6,64.3,68.7,69.2,51.5%,78%,30.7%,10.7%,2.73% (active),-6.86% (active),20.5%,51.8%,67.7%,43.7%,61.3,68.5,69.9,–
CC(C)Cc1ccc(C(C)C(=O)NCc2ccc(Cn3c(=O)sn(-c4ccc(Cl)cc4)c3=O)cc2)cc1 (stereo unspecified),107%,82.6,84.1,65.4,74.2,56.5,74.7%,95%,96.2%,85.7%,72.2%,83.9%,79.5%,47.4%,92%,92.2%,91.5,71.8,90.3,–
COc1c(Cl)cc(Cl)c2ccc(C=C3C(=O)NC(=S)NC3=O)nc12,105%,104,100,93.2,107,101,91.7%,93.8%,105%,105%,99%,105%,109%,109%,106%,108%,–,102,100,–
O=C1/C(=C/c2ccc(O)cc2)COc2ccc(-c3ccccc3)cc21,66.9%,105,76.2,42.9,83.9,86,132%,100%,-25.2% (active),-22.5% (active),–,-29.7% (active),71.9%,100%,107%,51.6%,56.5,88.2,78.2,102
O=C1Nc2c(ccc(Cl)c2Cl)/C1=C/c1ccc(F)cc1,5.62% (active),60.2,98.3,71.9,109,85.9,38%,92.5%,93.5%,76%,73.9%,96.5%,97.9%,73.8%,89.7%,42.8%,–,73.8,94,84.4
NC(=O)c1ncn(C2OC(CO)C(O)C2O)n1 (stereo unspecified),40.7%,90.2,82.4,83.7,109,90.5,99.2%,89.1%,67.1%,52.7%,73.2%,–,87.5%,87.8%,87.9%,4.17% (active),95.1,86.4,88.6,95.2
Cn1c(=O)c2[nH]c(CCCc3nc4c([nH]3)c(=O)n(C)c(=O)n4C)nc2n(C)c1=O,109%,113,103,102,118,103,108%,142%,124%,136%,129%,107%,90.4%,118%,–,–,128,116,109,122
